Hit rate of the full screen: of about 350,000 compounds, about 31,000 (8.9%) were called active. About 15% were inconclusive and are not listed. The call rests on the fitted dose curve; in most records, active means well fitted inhibition curve with a large enough effect; inconclusive means small, poorly fitted or top-dose-only effect; inactive means no such curve, though single readings can be large or run the other way. The entries come from a sample that favours actives as a whole. A call without a number means that no potency is given here.
molecular target: Histone-lysine N-methyltransferase EHMT2 (Homo sapiens) (UniProt Q96KQ7); assay: qHTS Assay for Inhibitors of Histone Lysine Methyltransferase G9a; conditions: G9a H3K9 monomethylation, AlphaScreen, 2 h; series mostly up to 59 µM; further: nearly all actives have a fitted effect of over 75% in size
Sequence (Q96KQ7 913-1193 limits assumed): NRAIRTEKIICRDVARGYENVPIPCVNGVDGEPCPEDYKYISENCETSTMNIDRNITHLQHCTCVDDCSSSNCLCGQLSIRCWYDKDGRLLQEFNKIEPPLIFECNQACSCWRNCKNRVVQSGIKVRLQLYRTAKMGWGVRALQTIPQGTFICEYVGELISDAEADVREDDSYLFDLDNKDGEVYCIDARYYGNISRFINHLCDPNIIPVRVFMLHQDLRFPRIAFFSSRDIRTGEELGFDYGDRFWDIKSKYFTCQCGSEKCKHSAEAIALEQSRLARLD
How it was run: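 Readings reflect AlphaScreen signal from monomethyl-H3K9 antibody detection. HMT at 20 nM; substrate b-H3K9 500 nM; cofactor SAM 20 uM; 2 h RT reaction; compounds tested as titrations in qHTS with 15 min preincubation.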
Potency means the concentration at half of the fitted maximal effect.

| Structure (SMILES) | Potency | activity, negative = inhibition |
| --- | --- | --- |
| CCOc1ccc(NC(=O)Cn2c(C)ccc(C#N)c2=O)cc1 | inactive | – |
| NS(=O)(=O)c1ccc(NC(=O)COC(=O)c2ccc(Cl)nc2)cc1 | inactive | – |
| CCc1ccc(NC(=O)c2cc(S(=O)(=O)N3CCCC(C)C3)cn2C)cc1 (configuration not stated) | inactive | – |
| Cn1nnnc1SCCCNCc1cccc(OCc2ccc(Cl)cc2)c1 | inactive | – |
| COc1ccccc1NC(=O)c1cc(N2C(=O)C3C4CCC(C4)C3C2=O)ccc1Cl (configuration not stated) | inactive | – |
| CCCCNc1ccc(-c2nc(-c3ccncc3)no2)cc1[N+](=O)[O-] | inactive | – |
| CCOC(=O)c1ccc(-c2ccc(/C=C(\C#N)C(=O)Nc3ccc(C)cc3)o2)cc1 | inactive | – |
| Cc1cc(=O)[nH]c(SCC(=O)Nc2ccc(Br)cc2)n1 | – | 10.1% [at 12.7 µM] (inactive) |
| O=C(Cc1ccc2c(c1)CCCC2)Nc1ccccc1Cl | 44.7 µM (active) | – |
| O=C(COC(=O)c1ccccc1)c1ccc2c(c1)OCCO2 | inactive | – |
| Cc1ccc(NC(=O)CN2c3ccccc3S(=O)(=O)c3ccccc32)cc1F | inactive | – |
| O=C(NN=C1CCC(=NNC(=O)c2cccnc2)CC1)c1cccnc1 | 17.8 µM (active) | – |
| O=C(C1CCN(S(=O)(=O)c2cnc[nH]2)CC1)N1CCN(Cc2ccc3c(c2)OCO3)CC1 | – | -12% [at 12.7 µM] (inactive) |
| O=C(c1cccc(F)c1)N1CCC2(CC1)CCN(c1ccccc1)CC2 | – | -4.3% [at 12.7 µM] (inactive) |
| O=C(NC1CC(=O)N(c2ccc(Cl)cc2)C1)C1CCCC1 (configuration not stated) | inactive | – |
| C=CCOc1ccc(/C=C/C(=O)OCC(=O)NC(C)c2ccc(F)cc2)cc1 (configuration not stated) | – | -17.7% [at 102 µM] (inactive) |
| Cc1ccc(OCC(=O)Nc2ccc(OCc3cc(=O)n4c(C)csc4n3)cc2)cc1C | inactive | – |
| COc1ccccc1C(=O)Nc1c(C(=O)N(C)Cc2ccccc2)sc2nc(C)c(Cl)c(C)c12 | inactive | – |
| Cc1ccc(NC(=O)CSc2cccc3cccnc23)c(C)c1 | – | -27.5% [at 102 µM] (inactive) |
| COc1cc(/C=C(\C#N)c2nc3ccccc3[nH]2)ccc1O | 39.8 µM (active) | – |
| COc1cccc(Cn2c(SCc3ccc(C(=O)N4CCCCC4)cc3)nc3ccncc32)c1 | inactive | – |

| Structure (SMILES) | Potency | activity, negative = inhibition |
| --- | --- | --- |
| O=C1c2ccccc2C(=O)c2c1cccc2N1CCN(Cc2ccccc2)CC1 | 10 µM (active) | – |
| Cc1ccc(OCCSc2nc3ccc(NC(=O)COc4ccc(C)cc4)cc3s2)cc1 | inactive | – |
| Cc1ccc(-c2csc(NC(=O)C3=COCCO3)n2)cc1C | 56.2 µM (active) | – |
| CCCCCn1c(=O)[nH]c2cc(C(=O)NCCN(C)CCCC)ccc2c1=O | inactive | – |
| Cc1ccc2c(c1)C1CN(C)CCC1N2S(=O)(=O)c1ccc(Oc2ccc([N+](=O)[O-])cc2)cc1 (configuration not stated) | 35.5 µM (active) | – |
| COc1ccc(CC(=O)N/N=C(\C)c2ccccn2)cc1 | inactive | – |
| O=C(CNC(=O)C(c1ccccc1)c1ccccc1)N/N=C\c1ccc2c(c1)OCO2 | inactive | – |
| COc1ccc(CCNS(=O)(=O)c2cc(-c3cc(C)no3)ccc2C)cc1OC | inactive | – |
| Cc1ccc(-n2nnnc2CNC(=O)c2ccccc2C)cc1C | inactive | – |
| Cc1nn(CC(=O)N2CCN(c3cccc(C(F)(F)F)c3)CC2)c(=O)c2cc3sccc3n12 | inactive | – |
| C/C(=N\NC(=O)c1ccoc1C)c1ccccc1O | inactive | – |
| CCN(CC)c1ccc(/C=N/NC(=O)CNC(=O)c2cccs2)cc1 | 50.1 µM (active) | – |
| COc1ccc(/C=N/NC(=O)c2ccncc2)cc1CN1CCCc2ccccc21 | 35.5 µM (active) | – |
| CC1CCN(C(=O)COC(=O)CCC(=O)c2cccs2)CC1 | inactive | – |
| CC(C(=O)Nc1ccc(S(=O)(=O)N2CCCC2)cc1)N(C)Cc1ccc(F)cc1 (configuration not stated) | – | 2.24% [at 2.33 µM] (inactive) |
| CCn1c(SCC(=O)Nc2nc(C)cs2)nnc1C(C)NC(=O)c1ccccc1 (configuration not stated) | inactive | – |
| CCN(CC)c1ccc2c(Nc3ccccc3)c(C=O)c(=O)oc2c1 | inactive | – |
| CC(Oc1ccccc1)C(=O)Nc1oc(-c2ccco2)c(-c2ccco2)c1C#N (configuration not stated) | 28.2 µM (active) | – |
| COC(=O)c1ccc(CSc2nncn2N)cc1 | inactive | – |
| COc1ccc(-c2nc3ccccc3s2)cc1NC(=O)COc1ccccc1C | inactive | – |
| Cn1c(SCC(=O)N2CCCCC2)nc2c(c1=O)SCC2 | inactive | – |

| Structure (SMILES) | Potency | activity, negative = inhibition |
| --- | --- | --- |
| CCS(=O)(=O)N1CCc2cc(C(=O)N3CCN(c4ccccc4OC)CC3)ccc21 | inactive | – |
| O=C(CN1CCN(c2ccc(F)cc2)CC1)Nc1cccc(C(F)(F)F)c1 | 50.1 µM (active) | – |
| COC(=O)C(C)Sc1nc2c(c(=O)n(C)c(=O)n2C)n1Cc1cccc(C)c1 (configuration not stated) | 20 µM (active) | – |
| CCN(CCCNC(=O)CSc1cc(=O)n(C)c2cc(Cl)ccc12)Cc1ccccc1 | inactive | – |
| CCCCSc1nc2ccccc2[nH]1 | inactive | – |
| Cc1ccccc1N1CC(C(=O)Nc2nnc(SCCC3OCCO3)s2)CC1=O (configuration not stated) | 25.1 µM (active) | – |
| Cc1cc(C(=O)Nc2nnc(C3CC3)s2)c(C)s1 | – | 11.4% [at 12.7 µM] (inactive) |
| Cc1cc(Nc2cccc(C(F)(F)F)c2)nc2ccc(NC(=O)c3ccc(=O)[nH]c3)cc12 | inactive | – |
| COc1cc(NC(=O)c2ccc(-c3csc(C)n3)cc2)c(OC)cc1Cl | inactive | – |
| CCOc1ccc(-n2c(C)nc3c(cnn3-c3ccc(C)cc3)c2=O)cc1 | inactive | – |
| COc1ccc(/C=N/NS(=O)(=O)c2ccc(NC(C)=O)cc2)cc1 | inactive | – |
| CCN(CC(=O)Nc1c(F)cccc1F)C(=O)c1cnc(C)cn1 | – | 9.59% [at 2.33 µM] (inactive) |
| CC(Nc1nc(C(F)(F)F)nc2ccccc12)c1cccs1 (configuration not stated) | inactive | – |
| CCc1ccc(NC(=O)N2CCN(c3ccccc3)CC2)cc1 | inactive | – |
| CC12CCC(=O)N1C(C(=O)NCCN1C(=O)S/C(=C\c3ccccc3F)C1=O)CS2 (configuration not stated) | – | -5.94% [at 12.7 µM] (inactive) |
| CC(Sc1nnc(COc2ccccc2)n1-c1ccccc1)C(=O)O (configuration not stated) | – | 9.68% [at 0.501 µM] (inactive) |
| CN1CCCN(S(=O)(=O)c2ccc3c(c2)OCCO3)CC1 | inactive | – |
| CC(C)Nc1ccc(-n2nc3ccccc3[n+]2[O-])cc1 | inactive | – |
| Cn1nc(-c2ccccc2)c2cc([N+](=O)[O-])ccc21 | inactive | – |
| COc1cc(C(=O)Nc2ccc(OCc3cc(=O)n4ccc(C)cc4n3)cc2)cc(OC)c1OC | inactive | – |
